This is a sample that favours compounds with a hit; in the whole collection about 19% have one here.
IL-1B inflam inh: qHTS for Inhibitors of Inflammasome Signaling: IL-1-beta AlphaLISA Primary Screen. activity change, % at 57.5 µM. hit rate 4.7% among 360,000. THP-1 LPS/ATP IL-1B secretion, AlphaLISA, 16 h; stronger effect = lower value; in the data active means activity change below about -50%; inconclusive means mostly about -30% to -49%
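THP-1 cells pretreated 1 hr with compounds (up to 57.5 uM final), then stimulated with LPS (250 ng/mL final) plus ATP (1.25 mM final); secreted IL-1B measured by AlphaLISA after 16 hr, decreased signal indicating inhibition.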
DT40 TDP1 CPT: qHTS for Inhibitors of human tyrosyl-DNA phosphodiesterase 1 (TDP1): qHTS in cells in presence of CPT | chicken DT40 Tdp1-/-;hTDP1 cells + 20 nM CPT, ATP luminescence, 48 h | Potency, µM (series often up to 46.2 µM), for the others: top-dose activity change, negative = growth inhibition, most hits filed as inhibitors | hit rate 12% among 420,000; further: potency means the concentration at half of the fitted maximal effect; nearly all actives have a fitted effect of over 55% in size
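Chicken DT40 Tdp1-/- cells complemented with human TDP1, 400 cells/well, exposed to compounds plus 20 nM camptothecin for at least 48 h at 37 C; viability read as ATP content by CellTiter-Glo luminescence.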
TDP1 cell noCPT: qHTS for Inhibitors of human tyrosyl-DNA phosphodiesterase 1 (TDP1): qHTS in cells in absence of CPT; DT40 Tdp1-/- hTDP1 cells, no CPT, ATP luminescence, 48 h; hit rate 15% among 420,000; Potency, µM (series often up to 46.2 µM), for the others: top-dose activity change, negative = growth inhibition, usual class: inhibitors; further: potency means the concentration at half of the fitted maximal effect; nearly all actives have a fitted effect of over 55% in size
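Stably hTDP1-transfected Tdp1-null chicken DT40 cells were treated with library compounds minus camptothecin and grown for at least 48 hr at 37 °C, after which cellular ATP was quantified by luminescence.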
ELG1 repair inh: qHTS screen for small molecules that inhibit ELG1-dependent DNA repair in human embryonic kidney (HEK293T) cells expressing luciferase-tagged ELG1 | Potency, µM (highest dose often 46.1 µM), inactives show at the highest dose activity change, negative = inhibition, hits mostly inhibitors | AID 504467, 2011 | HEK293T ELG1-luciferase reporter, luminescence, 16 h; DNA damage induced by 5-fluorouridine | hit rate 2.3% among 330,000; further: potency means the concentration at half of the fitted maximal effect; nearly all actives have a fitted effect of over 55% in size
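5-Fluorouridine DNA damage + compound/DMSO, 2,000 cells/well, 16 h, 37 °C/5% CO2. ONE-Glo, 30 min RT, luminescence. Readout = decrease in reporter signal.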
HT1080NT lethal: qHTS for induction of synthetic lethality in tumor cells producing 2HG: qHTS for the HT-1080-NT fibrosarcoma cell line; Potency, µM (doses to about 46.1 µM), for the others: at the top dose activity, negative = less viability, hits mostly cytotoxic; HT-1080-NT fibrosarcoma viability, CellTiter-Glo ATP luminescence, 48 h; AID 686970, 2013; hit rate 1.6% among 360,000;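 further: NT is the 2HG producing partner of a matched IDH1 knockdown line; potency means the concentration at half of the fitted maximal effect; 0% = DMSO-treated cells and -100% = media-only wells without cells; nearly all actives have a fitted effect of over 55% in size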
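A 48-hour cytotoxicity screen used HT-1080-NT cells plated 2 hours before compound delivery. ATP-based CellTiter-Glo luminescence measured viability, normalized to DMSO and no-cell controls.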
HT1080 IDH1KD tx: qHTS for induction of synthetic lethality in tumor cells producing 2HG: qHTS for the HT-1080-IDH1KD cell line; HT-1080 IDH1 knockdown viability, ATP luminescence, 48 h; Potency, µM (top dose mostly 46.1 µM), for inactives: top-dose activity, negative = toxicity, usual class: cytotoxic; hit rate 2% among 360,000; AID 686971, 2013;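 further: potency means the concentration at half of the fitted maximal effect; 0% = DMSO wells and -100% = cell-free medium wells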
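After a 2 h attachment period, IDH1KD HT-1080 cells took pin-transferred compound for 48 h at 37 °C; ATP-based luminescence after 10 min room-temperature reagent incubation reported viability.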
Numbers without * were called inactive; ? = inconclusive; . = no result shown. Unless noted, the call rests on the fitted dose curve; in most records, active means well fitted curve in the direction sought with a large enough effect; inconclusive means small, poorly fitted or top-dose-only effect, or another doubt; inactive means no such curve, though single readings can be large; an effect the other way counts as inactive or inconclusive. Unless noted, on the % scale 0 is the no-effect control and ±100 the full control effect.

SMILES | IL-1B inflam inh | DT40 TDP1 CPT | TDP1 cell noCPT | ELG1 repair inh | HT1080NT lethal | HT1080 IDH1KD tx
Cc1coc2cc3oc(=O)c(CCC(=O)NCCN4CCOCC4)c(C)c3cc12 | -8 | ? | ? | 23% | -6% | -1%
CCCCC(=O)OCc1c(-c2ccccc2)ncc2ccccc12 | 24 | 5% | -12% | -13% | 4% | 12%
O/N=C(\c1ccccc1)C(O)c1ccccc1 (centres undefined) | 22 | -6% | ? | 1% | -15% | 18%
COc1cc(/C=N/NC(=O)COc2ccccc2[N+](=O)[O-])ccc1OC(=O)c1ccco1 | 3 | ? | ? | 3% | 6% | 18%
CSc1ccc(CN(C)Cc2nc3ccccc3c(=O)[nH]2)cc1 | 3 | ? | 15µM* | ? | -11% | -1%
CO[C@@H]1CN(C)C(=O)c2cc(NC(=O)Nc3ccc4c(c3)OCO4)ccc2OC[C@@H](C)N(C)C[C@H]1C | -21 | 12% | 3% | . | 1% | 1%
COc1cccc(-c2ccc(NC(=O)C3CCCN(Cc4nccn4C)C3)cc2)c1 (centres undefined) | 0 | ? | ? | 17% | -7% | -2%
CCN1CCN(c2ccc(S(=O)(=O)N3CCCCC3)cc2NC(=O)/C=C/c2ccc(F)cc2)CC1 | ? | ? | ? | ? | -4% | -4%
Cc1cccc(C(=O)O/N=C(\N)c2cccc([N+](=O)[O-])c2)c1 | -12 | -10% | -8% | ? | 10% | -4%
CC(C)=CCC/C(C)=C/CNC(=O)C[C@H]1C[C@H](C(=O)N2CCCCC2)[C@@]2(CCc3ccccc3)c3[nH]c4cc(-c5ccco5)ccc4c3CCN2C1=O | -10 | ? | ? | 9% | 10% | 3%
CCN(CC)c1cc(C)c2cc(NC(=O)/C=C/c3ccc(C)cc3)ccc2n1 | . | 5.8µM* | 5.2µM* | . | . | .
O=[N+]([O-])c1ccc2c(c1)N([O-])C1(CCCCC1)[N+]2=O | . | 26µM* | ? | 1% | -22% | -3%
COC1=C(N)C(=O)c2nc(C)ccc2C1=O | 14 | 5.2µM* | 7.3µM* | . | 6% | 9%
CCOC(=O)Nc1nc(-c2ccccc2)c(C(=O)c2ccccc2)s1 | 46 | 0.58µM* | 0.65µM* | ? | 0.58µM* | 0.58µM*
CCCN(C(=O)c1cc2c(s1)-c1ccccc1SC2)c1ccccc1F | . | ? | 16µM* | . | . | .
c1ccc(-n2nnnc2-c2cccc3ccccc23)cc1 | 30 | 3.7µM* | 4.6µM* | . | 5.8µM* | 8.2µM*
O=C1c2cccc(OCC(=O)N3N=C(c4cccs4)CC3c3ccc(F)cc3)c2CCN1Cc1cccnc1 (centres undefined) | -6 | 9.2µM* | 10µM* | 18µM* | -22% | -30%
CCn1cc(C(=O)NCCc2ccc(C)cc2)c(=O)c2cc(S(=O)(=O)N(C)C)ccc21 | -10 | -12% | -16% | -28% | -1% | -2%
COc1ccc(CNC(=O)Cn2c(-c3ccccc3)cc(C(C)=O)c2C)cc1OC | . | 10µM* | ? | . | . | .

Screens: PubChem, National Center for Advancing Translational Sciences (NCATS)
